Source: PubChem
An excerpt weighted towards active compounds, which were near 1.9% of everything screened.
APP transl inh: APP translation inhibition; AID 1285; actives 0.82% (n = 190,000); SH-SY5Y APP 5'UTR-luciferase reporter, luminescence; inhibition, % at 2 µM;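 active = inhibition above a set limit, derived from the sample mean plus 3 SD, cut at about 45% in these data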
Ba/F3 V617F tox: lowers viability of Ba/F3 cells expressing EpoR and JAK2V617F; ATP luminescence; inhibition, % at 5.6 µM; actives 1.1% (n = 220,000); AID 1446;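 active = inhibition above the campaign mean plus 3 SD over all tested compounds, cut at about 24% in these data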;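 also: cytokine-independent growth of Ba/F3 cells driven by EpoR plus mutant JAK2; 0% = DMSO-treated cells and 100% = JAK inhibitor I control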
IEC-6 tox: counter-screen for KLF5 inhibitors: cytotoxicity in IEC-6 cells | inhibition, % at 5 µM | IEC-6 cytotoxicity, luminescence viability | actives 0.78% (n = 290,000) | AID 1825; in the data active = inhibition above about 22%;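 also: 0% = plate median of test compound wells and 100% = cytotoxic reference compound wells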
BaF3 parental: reduces parental Ba/F3 cell viability, JAK2V617F counter-screen | CellTiter-Glo ATP luminescence | inhibition, % at 5.6 µM | actives 1.1% (n = 220,000);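 active = inhibition above a per-campaign cutoff, the mean inhibition of all tested compounds plus 3 SD, cut at about 27% in these data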;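 also: 0% = DMSO wells and 100% = JAK Inhibitor I control wells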
KLF5 inh: suppresses KLF5 promoter-driven expression; DLD-1 KLF5 promoter-luciferase reporter, luminescence; actives 0.23% (n = 290,000); inhibition, % at 5 µM; AID 1700;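 active = inhibition above a per-plate limit of that plate's mean compound inhibition plus 3 SD, cut at about 60% in these data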;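 also: 0% = DMSO wells and 100% = LY294002 at 200 µM; higher means less KLF5 promoter-driven luciferase light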
* hit, by the source's call; nt = no result shown.

SMILES | APP transl inh | Ba/F3 V617F tox | IEC-6 tox | BaF3 parental | KLF5 inh
O=C(N/N=C/C=C/c1ccccc1)c1n[nH]c2c1CCC2 | 60* | 10 | 11 | 7 | -7
COc1cc(-c2noc(C)c2/C=C/c2ccc(C(=O)O)cc2)cc(OC)c1OC | nt | nt | -5 | nt | -5
COc1ccccc1NC(=O)CSc1nnc(C2CCCCC2)n1N | nt | nt | -11 | nt | -19
COc1ccc(OC)c(NC(=O)Nc2nnc(N3CCC(C)CC3)s2)c1 | 48* | 3 | 1 | 10 | 0
O=C(NCC(=O)N1CCN(Cc2ccccc2)CC1)c1ccc(Br)o1 | nt | nt | -4 | nt | -30
Cc1ccc(NC2CCCN(C(=O)C3CCCC3)C2)cc1C (stereo not given) | nt | nt | -1 | nt | -13
CCn1ncc(Br)c1C(=O)Nc1ccc(F)cc1F | 5 | 3 | 8 | 7 | 1
COc1ccc(OCC(=O)Nc2ccc(N3CCN(C(=O)c4ccco4)CC3)cc2)cc1 | -22 | 5 | 1 | 90* | 5
Cc1ccccc1N=C/C=C1\N(C)c2ccccc2C1(C)C | -14 | 1 | -1 | 48* | -18
O=C(Nc1ccc(Br)cc1)C1CCN(c2cnccn2)CC1 | nt | nt | -2 | nt | -3
CCS(=O)(=O)c1ccc(OC)c(N=Nc2ccc(O)c3ncccc23)c1 | 67* | 2 | -7 | 7 | -10
O=C(Nc1ccc(NS(=O)(=O)c2ccccc2)cc1)c1ccc(Cl)cc1 | nt | nt | 2 | nt | -2
O=c1c(Cl)c(Cl)cnn1Cc1ccccc1Cl | 92* | 16 | 9 | 25 | -3
C#CCSc1nccc(-c2nn(-c3ccc(C)cc3)ccc2=O)n1 | nt | -1 | 5 | 4 | -40
C/C(=N\NC(=O)c1cc(-c2cccnc2)nc2ccccc12)c1ccccc1O | 56* | -1 | 10 | 6 | -12
COc1ccc(-c2cn3c(C)c(C(=O)Nc4cc(NC(C)=O)ccc4OC)sc3n2)cc1 | 24 | 49* | 21 | 44* | 42
COc1ccc(/C=C/C(=O)c2cc(F)ccc2OC(=O)c2ccc(OC)c(OC)c2)cc1OC | -4 | 2 | 0 | 3 | -22
CC(=O)Nc1ccc(NC2=C(Cl)C(=O)c3ccccc3C2=O)cc1 | 89* | -3 | 3 | 2 | 12
COc1ccc(C2N=C(N)N=C(N)N2c2ccc(C)cc2)cc1 (stereo not given) | -2 | -1 | -4 | 0 | -13
O=C(Nc1ccccc1F)N1CCC(NC(=O)C23CC4CC(CC(C4)C2)C3)CC1 | nt | nt | 6 | nt | -5
Oc1ccc(N=Nc2c(O)ccc3ccccc23)cc1 | -22 | 20 | 12 | 42* | -49
CCn1ccc(=N)cc1 | -16 | 3 | 0 | 5 | 13
Cc1ccc(C(=O)NCCC(=O)N2CCCC2)cc1 | nt | nt | 2 | nt | -154
CC(C)(C)OC(=O)N[C@@H](Cc1ccccc1)c1nnc(S(=O)(=O)Cc2ccccc2)o1 | 64* | 58* | 5 | 8 | -2
CCCCC(=O)NC(c1ccccc1Cl)c1ccc2cccnc2c1O (stereo not given) | nt | nt | 19 | nt | 71*
SMILES | APP transl inh | Ba/F3 V617F tox | IEC-6 tox | BaF3 parental | KLF5 inh
COc1ccc(NC(=O)Nc2ccon2)cc1OC | nt | nt | -6 | nt | -33
O=C(CCC1CCCN(C(=O)CCN2CCCCC2=O)C1)NCc1ccccc1F (stereo not given) | -12 | 0 | 0 | 4 | -10
Cc1ccc(Oc2ccc(S(=O)(=O)N3CCOCC3)cc2C(N)=O)c(-n2nc3ccccc3n2)c1 | 46* | -2 | 2 | 1 | -14
CCN(CC)CCSc1nnc2c3cc(C)ccc3n(Cc3ccccc3)c2n1 | nt | 25* | 2 | 33* | -31
Cc1ccc2cc(CN(CC3CCCO3)C(=S)Nc3ccccc3)c(=O)[nH]c2c1C (stereo not given) | 53* | 1 | 8 | 8 | -16
CN(C)S(=O)(=O)c1ccc(Cl)c(C(=O)Nc2ccc(S(=O)(=O)N3CCOCC3)cc2)c1 | nt | nt | 2 | nt | -10
Cc1ccc(C)c(OCCC(=O)NCCc2ccc(F)cc2)c1 | nt | nt | 4 | nt | -11
Cc1ccccc1CNc1ncnc2cc(Cl)ccc12 | nt | nt | 9 | nt | -3
FC(F)(F)c1ccc(Sc2nnc(-c3cccs3)n2CC2CCCO2)nc1 (stereo not given) | 19 | -1 | 0 | 1 | -12
